Unmarked numbers belong to inactive results. Inconclusive results are not listed. The source made the active and inactive calls. Calls come from the whole dose curve; as a rule, active = well fitted curve in the direction sought with a large enough effect in the repeat runs; inconclusive = weak or mixed curves; inactive = no such curve, though single readings can be large; an effect the other way counts as inactive or inconclusive.

Assay [1] is described as follows: Human pregnane X receptor (PXR) small molecule agonists, qHTS cell viability counter screen (AID 1346977). Note: nearly all actives have a fitted effect of over 50% in size. Note: potency is the fitted concentration of half-maximal effect. The method, boiled down:
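HepG2 cells stably carrying the PXR-Luc reporter are cultured with 5% charcoal-stripped FBS and treated with compounds for 24hr. CellTiter-Fluor is added at 23hr and fluorescence is read after 1hr.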
(qHTS replaces the single test concentration by a dilution series.)

The nature of assay [2]: Caspase-3/7 induction in HepG2 cells by small molecules, qHTS assay (AID 1346978). Note: nearly all actives have a fitted effect of over 15% in size. Note: potency is the fitted concentration of half-maximal effect. The procedure, abridged: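 Wild-type HepG2 cells (2,000/well) were settled 5 h at 37 C, 5% CO2, then exposed to compounds in DMSO for 17 h. Caspase-3/7 activity was read by luminescence 30 min after adding Caspase-Glo 3/7 reagent at room temperature.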
Assay [3] is described as follows: Caspase-3/7 induction in CHO-K1 cells by small molecules, qHTS cell viability counter screen (AID 1346979). Note: nearly all actives have a fitted effect of over 35% in size. Note: potency is the fitted concentration of half-maximal effect. The procedure, abridged: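 Seeding: 1,500 CHO-K1 cells/well. Rest: 5hr, 37C. Treatment: compounds in DMSO, 16hr. Read: CellTiter-Fluor, 1hr, fluorescence.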
Assay [4] is described as follows: Caspase-3/7 induction in CHO-K1 cells by small molecules, qHTS assay (AID 1346980). Note: nearly all actives have a fitted effect of over 15% in size. Note: potency is the fitted concentration of half-maximal effect. The procedure, abridged: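 Wild-type cells were seeded at 1,500 per well and settled 5 hr at 37 C, 5% CO2, then exposed to DMSO-dissolved compounds for 17 hr. Caspase-Glo 3/7 reagent was added, and luminescence was read after 30min at room temperature.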
A short description of assay [5]: Caspase-3/7 induction in HepG2 cells by small molecules, qHTS cell viability counter screen (AID 1346981). For activity change, negative = cytotoxicity: series mostly up to about 92 µM. Note: nearly all actives have a fitted effect of over 30% in size. Note: potency is the fitted concentration of half-maximal effect. The procedure, abridged: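 Wild-type HepG2 cells, 2,000/well, settled 5 hr at 37 C, 5% CO2 before compound addition. Viability read by CellTiter-Fluor fluorescence, reagent added after 16 hr compound exposure, then 1 hr at 37C, in the same wells as the caspase read.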

Assay [6] has as its target Nuclear receptor subfamily 1 group I member 2 (Homo sapiens) (UniProt O75469). The assay is described as follows: Human pregnane X receptor (PXR) small molecule agonists, qHTS assay (AID 1346982). Note: nearly all actives have a fitted effect of over 35% in size. Note: potency is the fitted concentration of half-maximal effect. The procedure, abridged: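 PXR-Luc HepG2 reporter cells (CYP3A4-driven luciferase) in 5% charcoal-stripped FBS medium, plated 5 h before compound addition, then treated 24 h at 37C. Luciferase read by ONE-Glo luminescence after 30 min at room temperature.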

For assay [7] the target is unchanged. The assay is described as follows: CYP3A4 induction through human pregnane X receptor (PXR) by small molecules, qHTS assay (AID 1346984). Note: nearly all actives have a fitted effect of over 40% in size. The procedure, abridged: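 DPX-2 HepG2 cells carrying a PXR response element and CYP3A4-promoter luciferase construct, treated with compounds 24 hr at 37C. Then P450-Glo CYP3A4 Luciferin-IPA substrate (3uM final) for 3 hr at 37C, One-Glo added, luminescence read.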

The target is the same in assay [8]. The assay is described as follows: Human pregnane X receptor (PXR) activation by small molecules, qHTS assay (AID 1346985). Note: nearly all actives have a fitted effect of over 40% in size. Note: potency is the fitted concentration of half-maximal effect. The method, boiled down: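 DPX-2 cells (HepG2 co-transfected with a PXR response element and a CYP3A4-promoter luciferase construct) were seeded at 2,000 per well, rested 5 hr at 37C, then exposed to DMSO-dissolved compounds for 24 hr. Activation was read as luciferase luminescence.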

In assay [9] the target is Cytochrome P450 2D6 (Homo sapiens) (UniProt P10635). Put plainly: Cytochrome P450 Family 2 Subfamily D Member 6 (CYP2D6) small molecule antagonists: luciferase reporter qHTS assay (AID 1671196). For activity change, negative = inhibition: series mostly up to about 120 µM. Note: nearly all actives have a fitted effect of over 50% in size. Note: potency is the fitted concentration of half-maximal effect. The procedure, abridged: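 Cell-free P450-Glo system: CYP2D6 with proluciferin substrate was pre-incubated with compound for 10 min, then reacted with NADPH regeneration for 1 h at room temperature. Luciferin product was detected after 20 min, and data were reported as relative luminescence units.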
In general terms: A reporter such as luciferase makes a cellular process visible.

Assay [10] deals with Nuclear receptor subfamily 1 group I member 2 (Rattus norvegicus) (UniProt Q9R1A7). Put plainly: Rat pregnane X receptor (rPXR) activation by small molecules, qHTS assay (AID 1346983). Note: nearly all actives have a fitted effect of over 20% in size. As to conditions: rPXR luciferase reporter cells, One-Glo luminescence, 24 h; max activation: stronger effect = higher value. The method, boiled down: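 Cell-based rPXR luciferase reporter assay, 2,000 cells per well, rested 5hr at 37 C before compound addition in DMSO, then 24 hr at 37 C. One-Glo reagent was added and luminescence read after 30 min at room temperature.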
% is set by controls: 0 for no effect and ±100 for the full control effect.

Chain of Nuclear receptor subfamily 1 group I member 2 (Homo sapiens) (O75469 whole entry, looked up): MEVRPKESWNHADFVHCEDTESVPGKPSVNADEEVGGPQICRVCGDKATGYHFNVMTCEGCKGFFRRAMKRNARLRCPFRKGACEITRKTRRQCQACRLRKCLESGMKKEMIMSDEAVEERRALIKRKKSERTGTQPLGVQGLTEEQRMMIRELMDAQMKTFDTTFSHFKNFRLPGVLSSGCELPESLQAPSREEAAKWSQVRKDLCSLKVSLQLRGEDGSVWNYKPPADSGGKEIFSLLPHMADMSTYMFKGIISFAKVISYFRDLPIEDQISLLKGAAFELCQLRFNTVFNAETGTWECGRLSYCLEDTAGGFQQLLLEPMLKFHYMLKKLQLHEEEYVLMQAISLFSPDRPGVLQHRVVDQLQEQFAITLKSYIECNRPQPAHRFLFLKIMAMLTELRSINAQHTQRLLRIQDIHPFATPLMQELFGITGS
Chain of Nuclear receptor subfamily 1 group I member 2 (Rattus norvegicus) (Q9R1A7 whole entry, looked up): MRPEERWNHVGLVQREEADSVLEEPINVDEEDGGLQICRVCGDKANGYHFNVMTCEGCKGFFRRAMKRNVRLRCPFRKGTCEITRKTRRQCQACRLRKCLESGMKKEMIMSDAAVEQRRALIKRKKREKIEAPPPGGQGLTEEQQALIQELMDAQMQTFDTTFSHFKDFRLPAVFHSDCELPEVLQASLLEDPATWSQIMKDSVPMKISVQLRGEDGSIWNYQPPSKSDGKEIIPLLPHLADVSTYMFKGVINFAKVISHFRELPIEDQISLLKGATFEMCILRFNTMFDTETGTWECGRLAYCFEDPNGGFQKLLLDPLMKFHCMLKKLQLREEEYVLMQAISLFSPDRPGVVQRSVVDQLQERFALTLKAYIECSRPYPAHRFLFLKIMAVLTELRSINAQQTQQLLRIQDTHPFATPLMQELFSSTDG
Chain of Cytochrome P450 2D6 (Homo sapiens) (P10635 whole entry, looked up): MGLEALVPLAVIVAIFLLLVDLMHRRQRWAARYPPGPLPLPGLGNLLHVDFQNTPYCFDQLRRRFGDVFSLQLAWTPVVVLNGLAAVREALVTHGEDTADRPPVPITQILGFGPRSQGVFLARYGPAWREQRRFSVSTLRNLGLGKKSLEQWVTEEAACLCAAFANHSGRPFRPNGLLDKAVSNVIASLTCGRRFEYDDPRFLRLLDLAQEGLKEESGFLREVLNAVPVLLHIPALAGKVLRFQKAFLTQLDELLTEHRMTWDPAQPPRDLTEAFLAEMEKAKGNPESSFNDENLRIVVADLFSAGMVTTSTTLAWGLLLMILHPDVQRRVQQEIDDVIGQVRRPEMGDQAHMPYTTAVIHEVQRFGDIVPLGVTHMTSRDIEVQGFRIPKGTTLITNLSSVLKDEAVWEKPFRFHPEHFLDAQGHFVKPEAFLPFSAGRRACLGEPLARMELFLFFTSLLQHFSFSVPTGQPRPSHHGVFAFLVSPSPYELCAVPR

As to `CCC(Cl)CCC(Cl)C(Cl)CC(Cl)C(Cl)C(Cl)CCl` (stereo not given), the Potency entry in [1], in assay [2], in assay [3], in assay [4], in assay [5] and in assay [6] was “inactive” in each case.

With `S=C([S-])NCCNC(=S)[S-].[Mn+2]`, the Potency entry in assay [1], in [2], in assay [3], in assay [4] and in [5] was “inactive” throughout. Also, the Potency in [6] was 30.6 µM (active).

Turning to `c1ccc(CNCCNCc2ccccc2)cc1`, the Potency entry in assay [1], in assay [2], in assay [3], in assay [4], in assay [5] and in assay [6] was “inactive” throughout. The Potency result in assay [7] and in assay [8] was “inactive” in each case. Besides, in [9], the Potency was 776 nM (active).

As for `C[N+]1(CC2COC(c3ccccc3)(C3CCCCC3)O2)CCCCC1` (stereo not given), the Potency result in [1], in assay [2], in [3], in assay [4], in assay [5] and in assay [6] was “inactive” throughout. Besides, the Potency result in assay [7] and in [8] was “inactive” in each case. Also, the Potency in assay [9] is 977 nM (active).

For the compound `CC(CSC(=O)c1ccccc1)C(=O)N1C[C@@H](Sc2ccccc2)C[C@H]1C(=O)O` (stereo not given in full), the activity change, negative = cytotoxicity in assay [1] was 14.3% [at 19 µM]; in assay [3] it was -1.81% [at 19 µM]; in assay [5] it was -2.03% [at 19 µM]. In addition, the caspase activation in [2] was 0.287% [at 19 µM]. Moreover, in assay [4], the caspase-3/7 activation is 0.0462% [at 19 µM]. In addition, the activation in assay [6] is 21.6% [at 19 µM]. The max activation in assay [10] was -2.82%. The Potency result in [7] and in assay [8] was “inactive” in each case.

Take `O=C(O)CNCC(=O)O`: the activity change, negative = cytotoxicity was 4.27% [at 8.39 µM] in [1], 0.398% [at 8.39 µM] in assay [3] and 1.14% [at 8.39 µM] in [5]. For the same compound, the caspase activation in assay [2] was 2.93% [at 8.39 µM]. The caspase-3/7 activation in [4] was 0.331% [at 8.39 µM]. In addition, the activation in assay [6] is -2.51% [at 8.39 µM].

Consider `Cc1ncc(CO)c(C=O)c1O`, for which the Potency entry in [1], in [2], in assay [3], in assay [4], in assay [5] and in assay [6] was “inactive” each time. The Potency entry in assay [7] and in assay [8] was “inactive” throughout. The max activation in assay [10] was -0.222%.

`Nc1ccc(S(=O)(=O)Nc2ccccc2)cc1`: the Potency entry in assay [1], in assay [2], in assay [3], in assay [4], in assay [5] and in assay [6] was “inactive” in each case. Besides, the Potency entry in assay [7] and in [8] was “inactive” throughout. Besides, in assay [10], the max activation was -5.46%.

For `CCn1cc(C(=O)O)c(=O)c2cnc(N3CCNCC3)nc21`, the Potency result in assay [1], in assay [2], in assay [3], in assay [4], in assay [5] and in [6] was “inactive” each time. For the same compound, the Potency result in assay [7], in assay [8] and in [9] was “inactive” throughout. Also, in assay [10], the max activation was -1.76%.

`COc1ccnc(CS(=O)c2nc3ccc(OC(F)F)cc3[nH]2)c1OC` (stereo not given): the Potency entry in assay [1], in [2], in assay [3], in assay [4], in assay [5] and in [6] was “inactive” each time.

Regarding `CC(=O)[O][Al][O]C(C)=O`, the Potency entry in assay [1], in assay [2], in assay [3], in assay [4], in assay [5] and in [6] was “inactive” in each case. Moreover, the Potency entry in assay [7], in assay [8] and in assay [9] was “inactive” in each case. In addition, in assay [10], the max activation is -1.35%.

For `CC1(c2ccccc2)OC(C(=O)O)=CC1=O` (stereo not given), the Potency result in assay [1], in [2], in assay [3], in assay [4], in assay [5] and in assay [6] was “inactive” each time. Moreover, the Potency entry in assay [7] and in assay [8] was “inactive” throughout.

With `CCN(CC)CCNc1ccc(CNC=O)c2sc3ccc(OC)cc3c(=O)c12`, the Potency in assay [1] was 9.69 µM (active); in [2], 61.1 µM (active); in assay [3], 6.11 µM (active); in assay [4] it was 30.6 µM (active); in assay [5] it was 9.69 µM (active). The Potency result in assay [6] is “inactive”.

Regarding `C=CC1CC2C=CC1C2` (stereo not given), the Potency entry in [1], in assay [2], in assay [3], in assay [4], in [5] and in assay [6] was “inactive” throughout. In assay [9], the Potency result was “inactive”.

Take `Nc1c(CC(=O)O)cccc1C(=O)c1ccc(Br)cc1`: the Potency entry in [1], in assay [2], in [3], in assay [4], in assay [5] and in assay [6] was “inactive” in each case. Further, the Potency entry in [7], in assay [8] and in assay [9] was “inactive” each time.

For the compound `Cc1cccc(C)c1OCC(=O)N[C@@H](Cc1ccccc1)[C@@H](O)C[C@H](Cc1ccccc1)NC(=O)[C@H](C(C)C)N1CCCNC1=O`, the Potency in [1] was 29.8 µM (active); in assay [3], 26.6 µM (active); in [5] it was 26.6 µM (active); in assay [6], 29.8 µM (active); in assay [8], 3.98 µM (active); in assay [9], 15500 nM (active). Further, the Potency result in assay [2] and in [4] was “inactive” each time.

On to `O=C(O)c1ccc(-n2nc(-c3ccccc3O)nc2-c2ccccc2O)cc1`, for which the Potency entry in assay [1], in [2], in assay [4], in assay [5], in assay [6] and in assay [9] was “inactive” in each case. In addition, in assay [3], the Potency is 18.8 µM (active).

As to `O[C@@H](COc1cccc2ncccc12)CN1CCN(C2c3ccccc3[C@@H]3[C@H](c4ccccc42)C3(F)F)CC1` (stereo not given in full), the Potency in assay [1] was 23.7 µM (active); in [3], 16.8 µM (active); in assay [5], 21.1 µM (active); in [6], 1.19 µM (active); in assay [9], 11000 nM (active). Besides, the Potency entry in [2] and in assay [4] was “inactive” in each case.

With `O=C(O)C(S)C(S)C(=O)O` (stereo not given), the Potency entry in assay [1], in assay [2], in assay [3], in assay [4], in assay [5] and in [6] was “inactive” in each case. Further, the Potency result in assay [7], in assay [8] and in assay [9] was “inactive” throughout.

Take `N=c1ccn2c(n1)O[C@H]1[C@H](O)[C@@H](CO)O[C@H]12`: the Potency entry in assay [1], in assay [2], in assay [3], in assay [4], in [5] and in assay [6] was “inactive” in each case. For the same compound, the Potency entry in assay [8] is “inactive”.

Consider `COc1cc(Cl)ccc1Oc1ccc(Cl)cc1Cl`, for which the Potency entry in assay [1], in assay [2], in assay [3], in [4], in assay [5] and in [9] was “inactive” in each case. The Potency in [6] was 26.5 µM (active).

For `COC(C)OC`, the Potency result in [1], in [2], in assay [3], in [4], in [5] and in assay [6] was “inactive” in each case. In addition, in [9], the Potency entry is “inactive”.

Consider `Brc1c2ccccc2c(Br)c2ccccc12`, for which the activity change, negative = cytotoxicity in assay [1] was 4.3% [at 8.39 µM]; in assay [3], 14.3% [at 8.39 µM]; in assay [5] it was 5.61% [at 8.39 µM]. In assay [2], the caspase activation is 0.0205% [at 8.39 µM]. Besides, the caspase-3/7 activation in [4] was -0.773% [at 8.39 µM]. The activation in assay [6] is 1.22% [at 8.39 µM]. In assay [9], the activity change, negative = inhibition is 0.168% [at 10.5 µM].

As for `CC[N+](C)(CC)CCOC(=O)C(O)(c1ccccc1)C1CCCCC1` (stereo not given), the Potency entry in assay [1], in assay [2], in assay [3], in assay [4], in assay [5] and in assay [6] was “inactive” throughout. Further, the Potency in assay [9] was 776 nM (active).

Source of the values: PubChem BioAssay (Tox21).
